According to PubChem BioAssay (EPA / NIEHS):
Records with an inconclusive call do not appear. The source made the active and inactive calls. The calls were made as follows, unless noted: active = hit-call score of the fitted dose curve at least 0.9, where 1 is the maximum; inconclusive = response in the unintended direction; inactive = score below 0.9.

Tests used:
[1] = read-out: Nuclear factor erythroid 2-related factor 2 (Homo sapiens) (UniProt Q16236); assay: LTEA_HepaRG_NFE2L2: Life Technologies and Expression Analysis (LTEA) Assay for Nuclear factor erythroid 2-related factor 2 (NFE2L2) Transcription Factor using HepaRG (AID 2283527; active = hit-call score of the fitted dose curve at least 0.9, where 1 is the maximum; inactive = score below 0.9;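 also: TaqMan qRT-PCR transcript level normalised to ACTB GAPDH and POLR2A housekeeping genes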); settings: mRNA level, 48 h; actives raise or lower the signal
Procedure, shortened: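 Human liver HepaRG line treated in duplicate for 48 h with an eight-point series topping at 100 uM. Gene expression of NFE2L2 by qRT-PCR, bidirectionally fitted against the vehicle control.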

[2] = read-out: succinate dehydrogenase complex iron sulfur subunit B (SDHB), SDHB (gene 6390); assay: LTEA_HepaRG_SDHB: Life Technologies and Expression Analysis (LTEA) Assay for succinate dehydrogenase complex iron sulfur subunit B (SDHB) using HepaRG (AID 2283528; active = hit-call score of the fitted dose curve at least 0.9, where 1 is the maximum; inactive = score below 0.9); settings: mRNA level, 48 h; actives raise or lower the signal
Procedure, shortened: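 A human HepaRG culture in serum-free induction medium received test chemicals for 48 h over an eight-point range capped at 100 uM. SDHB expression change was quantified by qRT-PCR.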

[3] = read-out: Signal transducer and activator of transcription 3 (Homo sapiens) (UniProt P40763); assay: LTEA_HepaRG_STAT3: Life Technologies and Expression Analysis (LTEA) Assay for Signal transducer and activator of transcription (STAT3) using HepaRG (AID 2283529; active = hit-call score of the fitted dose curve at least 0.9, where 1 is the maximum; inactive = score below 0.9); settings: mRNA level, 48 h; actives raise or lower the signal
Procedure, shortened: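 In this transcriptional endpoint, HepaRG cultures receive test chemicals at up to 100 uM for 48 h, tested in duplicate. STAT3 mRNA is normalized to ACTB, GAPDH and POLR2A.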

[4] = read-out: solute carrier (SLCO1B1), SLCO1B1 (gene 10599); assay: LTEA_HepaRG_SLCO1B1: Life Technologies and Expression Analysis (LTEA) Assay for solute carrier (SLCO1B1) using HepaRG (AID 2283530; active = hit-call score of the fitted dose curve at least 0.9, where 1 is the maximum; inactive = score below 0.9); settings: mRNA level, 48 h; actives raise or lower the signal
Procedure, shortened: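 HepaRG, serum-free induction medium, 48 h dosing, 8-pt half-log from 100 uM, 0.5% DMSO vehicle, duplicates. Readout: SLCO1B1 mRNA, qRT-PCR, ACTB/GAPDH/POLR2A normalization; up or down fit vs DMSO.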

[5] = read-out: sulfotransferase 2A1 (SULT2A1), SULT2A1 (gene 6822); assay: LTEA_HepaRG_SULT2A1: Life Technologies and Expression Analysis (LTEA) Assay for sulfotransferase 2A1 (SULT2A1) using HepaRG (AID 2283531; active = hit-call score of the fitted dose curve at least 0.9, where 1 is the maximum; inactive = score below 0.9); settings: mRNA level, 48 h; actives raise or lower the signal
Procedure, shortened: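 Transcript levels of SULT2A1, quantified by qRT-PCR and normalized to three housekeeping genes, serve as the readout. Human HepaRG cultures receive test chemicals for 48 h at up to 100 uM in half-log steps, with 0.5% DMSO vehicle.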

[6] = read-out: Transforming Growth Factor (TGFA), TGFA (gene 7039); assay: LTEA_HepaRG_TGFA: Life Technologies and Expression Analysis (LTEA) Assay for Transforming Growth Factor (TGFA) using HepaRG (AID 2283532; active = hit-call score of the fitted dose curve at least 0.9, where 1 is the maximum; inactive = score below 0.9); settings: mRNA level, 48 h; actives raise or lower the signal
Procedure, shortened: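 Gene expression of TGFA was quantified by qRT-PCR after human HepaRG cells were treated for 48 h with test chemicals (eight concentrations, highest 100 uM, 0.5% DMSO). Activity in either direction was fitted relative to DMSO.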

[7] = read-out: Transforming Growth Factor (TGFB1), TGFB1 (gene 7040); assay: LTEA_HepaRG_TGFB1: Life Technologies and Expression Analysis (LTEA) Assay for Transforming Growth Factor (TGFB1) Transporter using HepaRG (AID 2283533; active = hit-call score of the fitted dose curve at least 0.9, where 1 is the maximum; inactive = score below 0.9); settings: mRNA level, 48 h; actives raise or lower the signal
Procedure, shortened: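 HepaRG, 48 h post-plating, switched to serum-free induction medium; chemicals 100 uM top, half-log, 8 pts, 0.5% DMSO, dup; 48 h exposure; RNA → Fluidigm TaqMan qRT-PCR; norm ACTB/GAPDH/POLR2A; bidirectional fit vs DMSO.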

TIMP1, TIMP1 (gene 7076) = assay: LTEA_HepaRG_TIMP1: Life Technologies and Expression Analysis (LTEA) Assay for TIMP1 using HepaRG (AID 2283534; active = hit-call score of the fitted dose curve at least 0.9, where 1 is the maximum; inactive = score below 0.9;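 also: TaqMan qRT-PCR signal normalized to ACTB GAPDH and POLR2A housekeeping genes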); settings: mRNA level, 48 h; actives raise or lower the signal
Procedure, shortened: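 Readout is TIMP1 mRNA level measured by qRT-PCR and normalized to three housekeeping genes. Human HepaRG cells were treated for 48 h in duplicate at eight concentrations up to 100 uM (0.5% DMSO); gain or loss fitted against DMSO.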

[8] = read-out: Tumor necrosis factor receptor 1 (TNFRSF1A), TNFRSF1A (gene 7132); assay: LTEA_HepaRG_TNFRSF1A: Life Technologies and Expression Analysis (LTEA) Assay for Tumor necrosis factor receptor 1 (TNFRSF1A) using HepaRG (AID 2283535; active = hit-call score of the fitted dose curve at least 0.9, where 1 is the maximum; inactive = score below 0.9); settings: mRNA level, 48 h; actives raise or lower the signal
Procedure, shortened: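 Read-out is TNFRSF1A transcript level by TaqMan qRT-PCR, normalized to three housekeeping genes, scored as gain or loss of signal versus 0.5% DMSO. Human HepaRG cells received test chemicals for 48 h at up to 100 uM (half-log series).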

[9] = read-out: Thyroid Hormone Responsive (THRSP), THRSP (gene 7069); assay: LTEA_HepaRG_THRSP: Life Technologies and Expression Analysis (LTEA) Assay for Thyroid Hormone Responsive (THRSP) using HepaRG (AID 2283536; active = hit-call score of the fitted dose curve at least 0.9, where 1 is the maximum; inactive = score below 0.9); settings: mRNA level, 48 h; actives raise or lower the signal
Procedure, shortened: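 Cell model: human HepaRG, approx. 100,000 cells/well, 0.5% DMSO vehicle. Exposure lasts 48 h; phenobarbital 1 mM serves as induction positive control. Gene expression is measured by qRT-PCR against three endogenous control genes.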

[10] = read-out: UDP glucuronosyltransferase (UGT1A1), UGT1A1 (gene 54658); assay: LTEA_HepaRG_UGT1A1: Life Technologies and Expression Analysis (LTEA) Assay for UDP glucuronosyltransferase (UGT1A1) using HepaRG (AID 2283538; active = hit-call score of the fitted dose curve at least 0.9, where 1 is the maximum; inactive = score below 0.9); settings: mRNA level, 48 h; actives raise or lower the signal
Procedure, shortened: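 mRNA induction or loss of UGT1A1, by TaqMan qRT-PCR, in duplicate HepaRG wells after 48 h exposure to half-log dilutions topping at 100 uM; DMSO (0.5%) served as baseline.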

[11] = read-out: X-box binding protein 1 (XBP1), XBP1 (gene 7494); assay: LTEA_HepaRG_XBP1: Life Technologies and Expression Analysis (LTEA) Assay for X-box binding protein 1 (XBP1) using HepaRG (AID 2283540; active = hit-call score of the fitted dose curve at least 0.9, where 1 is the maximum; inactive = score below 0.9); settings: mRNA level, 48 h; actives raise or lower the signal
Procedure, shortened: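 Transcript levels of XBP1, measured by qRT-PCR and normalised to three housekeeping genes, were fitted bidirectionally relative to 0.5% DMSO controls. Human HepaRG cells received eight-point half-log dilutions from 100 uM for 48 h.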

[12] = LTEA_HepaRG_LDH_cytotoxicity: Cytotoxicity Assessment in the Life Technologies and Expression Analysis (LTEA) Assay (AID 2283563)
Procedure, shortened: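 Cells were thawed and plated for 48 h. Medium was then replaced with serum-free induction medium. Chemicals (8 half-log points, maximum 100 uM, 0.5% DMSO) were added in duplicate for 48 h, after which spent medium was assayed for LDH.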

[13] = ATG_XTT_Cytotoxicity: Cytotoxicity Assessment in the Attagene TRANS-FACTORIAL HepG2 Assay (AID 2283584);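 as to AC50: cells exposed to compound for 24 h before reading; active means loss of viability signal versus DMSO baseline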
Procedure, shortened: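 Cells: human HepG2, transiently transfected with MRTU reporter constructs. Exposure 24 h. Readout: XTT, cell number. Baseline/neg ctrl DMSO; loss-of-signal scored.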

[14] = TOX21_p53_BLA_p2_viability: Viability Assessment in the Tox21 HCT-116 p53 Agonism Beta-lactamase Assay, Phase 2 (AID 2283591);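 also: compound exposure lasted 16 h at 37 °C; actives lower the ATP signal meaning cytotoxicity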
Procedure, shortened: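 HCT-116 p53-bla cells (4000/well) rested 5 h at 37C, then received compounds in DMSO (217-fold dilution) for 16 h at 37C, 5% CO2. After the CCF4 read, CellTiter-Glo was added; ATP luminescence was read after 30 min at room temperature.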

[15] = biological target: Cellular tumor antigen p53 (Homo sapiens) (UniProt P04637); assay: TOX21_p53_BLA_p2_ratio: Tox21 HCT-116 p53 Agonism Beta-lactamase Assay, Ratio, Phase 2 (AID 2283592)
Procedure, shortened: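 Plated HCT116 p53-bla cells (4000/well) received compound after 5 h, then 16 h at 37C/5% CO2. CCF4-AM added, 2 h RT. Ratio of 460 to 530 nm emission taken as the p53 reporter signal.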

[16] = TOX21_p53_BLA_p3_viability: Viability Assessment in the Tox21 HCT-116 p53 Agonism Beta-lactamase Assay, Phase 3 (AID 2283593);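 also: cells exposed to compound for 16 h before reading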
Procedure, shortened: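 HCT-116 cells (4000/well) rested 5 h at 37C, then got DMSO compounds by pin tool (217-fold dilution) for 16 h at 37C, 5% CO2. After the bla read, CellTiter-Glo was added and luminescence read at 30 min, room temperature.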

[17] = TOX21_p53_BLA_p4_viability: Viability Assessment in the Tox21 HCT-116 p53 Agonism Beta-lactamase Assay, Phase 4 (AID 2283597);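 also: hits lower the luminescence signal meaning cytotoxicity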
Procedure, shortened: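 Readout: ATP luminescence (CellTiter-Glo), measured 30 min after reagent addition at RT. The reagent followed a 2 h CCF4-AM incubation, and the cells had been exposed to compound for 16 h at 37C.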

[18] = biological target: Cellular tumor antigen p53 (Homo sapiens) (UniProt P04637); assay: TOX21_p53_BLA_p3_ratio: Tox21 HCT-116 p53 Agonism Beta-lactamase Assay, Ratio, Phase 3 (AID 2283596)
Procedure, shortened: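 Cells were seeded at 4000/well, rested 5 h at 37C, then dosed with DMSO compound solutions (217-fold dilution) for 16 h. CCF4-AM substrate was loaded for 2 h at room temperature, and the 460/530 nm emission ratio was fitted for gain of signal versus DMSO.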

Measured: AC50

Sequence of Cellular tumor antigen p53 (Homo sapiens) (P04637 whole entry, looked up): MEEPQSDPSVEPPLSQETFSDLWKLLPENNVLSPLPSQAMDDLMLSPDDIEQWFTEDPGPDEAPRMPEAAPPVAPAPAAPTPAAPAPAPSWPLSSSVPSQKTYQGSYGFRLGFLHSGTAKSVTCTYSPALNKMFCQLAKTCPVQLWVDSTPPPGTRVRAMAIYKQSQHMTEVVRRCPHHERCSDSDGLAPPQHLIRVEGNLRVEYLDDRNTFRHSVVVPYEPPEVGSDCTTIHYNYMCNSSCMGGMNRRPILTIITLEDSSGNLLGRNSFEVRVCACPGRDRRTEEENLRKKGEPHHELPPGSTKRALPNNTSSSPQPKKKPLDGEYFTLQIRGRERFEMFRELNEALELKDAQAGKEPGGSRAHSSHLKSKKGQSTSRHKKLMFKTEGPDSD
Sequence of Signal transducer and activator of transcription 3 (Homo sapiens) (P40763 whole entry, looked up): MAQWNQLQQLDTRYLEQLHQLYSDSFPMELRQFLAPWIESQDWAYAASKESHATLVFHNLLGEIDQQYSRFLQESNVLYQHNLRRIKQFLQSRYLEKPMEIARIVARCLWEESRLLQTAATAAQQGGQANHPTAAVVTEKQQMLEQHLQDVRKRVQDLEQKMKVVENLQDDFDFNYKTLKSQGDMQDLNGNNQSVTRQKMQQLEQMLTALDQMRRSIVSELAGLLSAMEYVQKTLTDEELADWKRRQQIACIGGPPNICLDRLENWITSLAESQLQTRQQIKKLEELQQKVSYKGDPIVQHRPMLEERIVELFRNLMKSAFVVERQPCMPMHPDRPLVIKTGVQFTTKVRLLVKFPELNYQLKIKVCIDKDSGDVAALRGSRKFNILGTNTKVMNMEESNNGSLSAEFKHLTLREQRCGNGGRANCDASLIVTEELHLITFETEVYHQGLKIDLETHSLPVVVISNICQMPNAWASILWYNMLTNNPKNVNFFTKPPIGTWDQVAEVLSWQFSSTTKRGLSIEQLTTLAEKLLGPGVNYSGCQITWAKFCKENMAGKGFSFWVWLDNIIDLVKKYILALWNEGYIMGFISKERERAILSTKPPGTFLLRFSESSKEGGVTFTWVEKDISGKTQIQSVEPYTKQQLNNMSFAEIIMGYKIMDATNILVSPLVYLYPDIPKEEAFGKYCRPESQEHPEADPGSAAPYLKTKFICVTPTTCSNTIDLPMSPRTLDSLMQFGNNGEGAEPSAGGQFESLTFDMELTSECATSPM
Sequence of Nuclear factor erythroid 2-related factor 2 (Homo sapiens) (Q16236 whole entry, looked up): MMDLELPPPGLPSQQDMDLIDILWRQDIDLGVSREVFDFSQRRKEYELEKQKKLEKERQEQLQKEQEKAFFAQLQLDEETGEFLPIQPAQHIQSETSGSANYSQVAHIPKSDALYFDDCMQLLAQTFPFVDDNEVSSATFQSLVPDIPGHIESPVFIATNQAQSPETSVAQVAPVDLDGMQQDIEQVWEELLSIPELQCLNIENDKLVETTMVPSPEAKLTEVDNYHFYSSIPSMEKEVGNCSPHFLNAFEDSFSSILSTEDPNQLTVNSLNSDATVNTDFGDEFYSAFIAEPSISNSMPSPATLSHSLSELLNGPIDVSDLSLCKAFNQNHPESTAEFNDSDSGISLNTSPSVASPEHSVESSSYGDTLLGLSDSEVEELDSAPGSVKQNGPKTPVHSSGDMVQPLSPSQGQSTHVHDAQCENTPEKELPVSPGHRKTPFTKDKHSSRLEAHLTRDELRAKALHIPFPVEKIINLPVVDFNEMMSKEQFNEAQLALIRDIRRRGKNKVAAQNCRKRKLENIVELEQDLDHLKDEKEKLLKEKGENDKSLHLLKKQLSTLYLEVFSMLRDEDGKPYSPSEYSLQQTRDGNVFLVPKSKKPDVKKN

Clc1cccc(Cl)c1
not listed: [13] | [14] | [15] | [16] | [17] | [18]
inactive: all other assays above

N#Cc1cccnc1
not listed: [14] | [15] | [16] | [17] | [18]
inactive: all other assays above

C=CCOC(N)=O
inactive: [13]

CCCCCCCCCCCCBr
inactive: [13] | [14] | [15] | [16] | [17]

C[C@H]1C(=O)O[C@@H]2CCN3CC=C(COC(=O)[C@](C)(O)[C@]1(C)O)[C@H]23
inactive: [13] | [15] | [16]

CC(C)[C@H](C(=O)OC(C#N)c1cccc(Oc2ccccc2)c1)c1ccc(OC(F)F)cc1 (some centres not stated)
inactive: [13] | [15] | [16]

O=C(CCl)Nc1ccccc1
inactive: [13] | [15] | [16]

O=C(O)COc1ccc(Cl)cc1
inactive: [13] | [14] | [16]

ClCCCCl
inactive: [13] | [14] | [15] | [16] | [17]

CC(O)(CS(=O)(=O)c1ccc(F)cc1)C(=O)Nc1ccc(C#N)c(C(F)(F)F)c1 (configuration not stated)
inactive: [13] | [15] | [16]

O=C(O)c1cc(I)cc(I)c1I
inactive: [13] | [14] | [15] | [16] | [17]

O=[N+]([O-])c1ccccc1O
inactive: [13] | [14] | [15] | [16] | [17]

BrCCCCBr
inactive: [13] | [14] | [15] | [17]

CCOC(=O)CCN(SN(C)C(=O)Oc1cccc2c1OC(C)(C)C2)C(C)C
inactive: [13] | [14] | [18]

Cc1cc(C(C)(C)c2ccc(O)c(C)c2)ccc1O
active: [15] 30.2 µM
inactive: [13] | [14] | [18] | [17]

CCCCCCCCCCCCCCC(Br)C(=O)O (configuration not stated)
inactive: [13] | [14]
active: [16] 41.4 µM

OC(c1ccc(Cl)cc1)(c1ccc(Cl)cc1)c1cccnc1
active: [13] 67.7 µM | [14] 46.1 µM | [15] 44.3 µM | [17] 60.5 µM
inactive: [16] | [18]

O=NN1CCCCCCC1
inactive: [13] | [14] | [15] | [17]

c1csc(-c2ccc(-c3cccs3)s2)c1
active: [15] 50.2 µM | [18] 41.9 µM
inactive: [13] | [14]
